# Values without a mark were called inactive. The rule behind the calls is not given here.
# Tested on: Potassium Channel [KATP]
# Experiment: selectivity profiling over binding targets, CYP450 – biochemical, Ricerca HitProfilingScreen, selectivity assay for S1P3 agonist project, profiling panel (AID 540351)
# Settings: Ricerca receptor/enzyme binding panel plus CYP450, at 30 µM, hits give high values
structure (smiles),measurement,value
O=C(c1cc(C2CC2)on1)N(C1CCCCC1)C1CCCCC1,inhibition,16%

# Source: PubChem BioAssay AID540351 (The Scripps Research Institute Molecular Screening Center, 2011)
